# Rows were chosen to be rich in hits. Some 7.3% of all compounds tested hit in one or more screens of this group.
# Rab9 prom act = qHTS Assay for Rab9 Promoter Activators | Huh7 Rab9 promoter-luciferase reporter, luminescence, 24 h | Potency, µM (top dose mostly 9.22 µM), most hits filed as activators | 320,000 compounds, 2.8% hits | AID 485297, 2010; also: nearly all actives have a fitted effect of over 60% in size
#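 Quantitative HTS format; Huh7 Rab9-luciferase reporter cells (1500/well) receive compound 2 h post-plating, incubate 24 h at 37 °C, then get luciferase reagent for 10 min before luminescence reading.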
# SMN2 splice enh = qHTS Assay for Enhancers of SMN2 Splice Variant Expression; HEK293 SMN2-luciferase splicing reporter, luminescence, 30-36 h; Potency, µM (titrated, usually from 46.1 µM), hits mostly activators; 210,000 compounds, 2.8% hits; AID 1458, 2008; also: nearly all actives have a fitted effect of over 55% in size
#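 HEK293 cells carry an SMN2 […]–luciferase reporter in which exon 7 inclusion puts luciferase in frame. Cells were plated 10-12 h before compound addition, then incubated 30-36 h at 37C. ONE-Glo luminescence was read; sodium butyrate at 4.5 mM final served as control.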
# FLuc counter = qHTS profiling assay for firefly luciferase inhibitor/activator using purifed enzyme and Km concentrations of substrates (counterscreen for miR-21 project); Luciferin 4-monooxygenase (Photinus pyralis), P08659; purified FLuc, Km substrates, luminescence inhibition; Potency, µM (highest dose often 57.5 µM), most hits filed as inhibitors; 360,000 compounds, 6.9% hits; AID 588342, 2011; also: nearly all actives have a fitted effect of over 55% in size
# Target sequence (P08659 whole entry, looked up): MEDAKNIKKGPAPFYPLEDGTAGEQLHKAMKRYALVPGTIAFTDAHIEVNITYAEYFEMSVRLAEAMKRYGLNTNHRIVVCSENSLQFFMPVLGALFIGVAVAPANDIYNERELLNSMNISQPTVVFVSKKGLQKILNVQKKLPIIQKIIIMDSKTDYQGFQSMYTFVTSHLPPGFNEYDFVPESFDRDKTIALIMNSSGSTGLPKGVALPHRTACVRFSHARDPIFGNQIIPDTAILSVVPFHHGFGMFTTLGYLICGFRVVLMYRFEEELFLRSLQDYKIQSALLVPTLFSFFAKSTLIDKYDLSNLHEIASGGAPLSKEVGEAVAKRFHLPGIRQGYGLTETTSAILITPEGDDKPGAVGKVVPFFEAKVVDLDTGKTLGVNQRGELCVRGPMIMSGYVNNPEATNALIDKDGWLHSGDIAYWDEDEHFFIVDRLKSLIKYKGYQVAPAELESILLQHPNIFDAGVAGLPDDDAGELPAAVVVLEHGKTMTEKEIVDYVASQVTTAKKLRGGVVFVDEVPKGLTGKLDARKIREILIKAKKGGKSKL
#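 Purified P. pyralis luciferase, 10 nM final, with Km-level 10 uM D-luciferin and 10 uM ATP in 50 mM Tris acetate pH 7.5, 10 mM Mg acetate, 0.01% Tween-20, 0.05% BSA; 6-point qHTS titration about 60 µM downward; luminescence read.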
# uPA surface inh = qHTS for Inhibitors of Cell Surface uPA Generation. AID 540303, 2011. Potency, µM (doses to about 38.3 µM), most hits filed as inhibitors. cell surface uPA generation assay, qHTS. 330,000 compounds, 0.31% hits; active = well fitted inhibition curve with a large enough effect; inconclusive = small, poorly fitted or top-dose-only effect; inactive = no such curve, though single readings can be large or run the other way; tested in mouse RAW 264.7 cells; also: nearly all actives have a fitted effect of over 55% in size
# ELG1 genotox = qHTS screen for small molecules that induce genotoxicity in human embryonic kidney (HEK293T) cells expressing luciferase-tagged ELG1; Potency, µM (titrated, usually from 46 µM), hits mostly activators; HEK293T ELG1-luciferase reporter, luminescence, 16 h; 330,000 compounds, 1.3% hits; AID 504466, 2011; also: nearly all actives have a fitted effect of over 60% in size
#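 Screening used a luciferase reporter fused to human ELG1 in HEK293T cells. Luminescence was read on a CCD plate imager after 16 hr exposure and 30 min ONE-Glo incubation.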
# NPC1 prom act = qHTS Assay for NPC1 Promoter Activators; 320,000 compounds, 2.4% hits; Potency, µM (series often up to 9.22 µM), most hits filed as activators; Huh7 NPC1 promoter luciferase reporter, 24 h; also: nearly all actives have a fitted effect of over 60% in size
#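 Stably transfected Huh7 (NPC1 promoter→luciferase), 1500 cells/well in Opti-MEM + 10% FBS, 2 h settle, then compound 24 h at 37 °C. Luminescence after 10 min with Amplite reagent.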
# Numbers stand for hits; – = inactive; ? = inconclusive; · = no result given; [ ] = remark or other dose. Unless noted, calls follow the shape of the dose curve; as a rule, active = well fitted curve in the direction sought with a large enough effect; inconclusive = small, poorly fitted or top-dose-only effect, or another doubt; inactive = no such curve, though single readings can be large; an effect the other way counts as inactive or inconclusive.
SMILES,Rab9 prom act,SMN2 splice enh,FLuc counter,uPA surface inh,ELG1 genotox,NPC1 prom act
O=C(NCCCn1ccnc1)c1cc2c(s1)CCCCC2,–,–,17µM,·,?,–
O=C(c1ccc(Cl)cc1)c1coc2ccc(O)cc12,?,–,3.8µM,–,–,?
COc1ccccc1/C=C1\S/C(=N/NC(=O)c2cccc(Br)c2)NC1=O,–,–,9.5µM,–,–,–
COc1ccc(OC)c(-n2nnc(-c3nc(-c4ccc5c(c4)OCO5)no3)c2C)c1,·,·,–,·,·,·
O=C(CSc1nnc(NC(=O)c2cccc(F)c2)s1)NC1CCCC1,–,·,6µM,–,–,–
CN(C)c1ccc(C=NNC(=O)c2cccnc2)cc1,·,·,·,–,·,·
CCCCN(C(=O)CNC(=O)c1cccs1)C(C(=O)NC1CCCC1)c1ccncc1 (stereo not given),–,·,7.6µM,–,–,–
O=c1c(-c2cc(F)cc(F)c2)nc2cncnc2n1Cc1ccc(F)cc1,·,–,·,·,·,·
CCOc1ccc(/C=C/C(=O)c2c(O)cc(C)oc2=O)cc1,?,·,6.7µM,–,–,?
CCOc1ccc(-c2c(=O)n(OCc3ccc([N+](=O)[O-])cc3)c3ccccc3[n+]2[O-])c(OCC)c1,·,·,·,–,·,·
O=C(CCN1C(=O)/C(=C/c2ccc(F)cc2)SC1=S)NC1C=CS(=O)(=O)C1 (stereo not given),–,·,–,–,–,–
CC(C)(C)c1ccc(C(=O)NCc2nnc(SCC(=O)NCc3ccco3)o2)cc1,–,·,19µM,–,–,–
Nc1ccc(-c2nc3cc(N)ccc3s2)cc1,0.708µM,·,0.675µM,–,2.91µM,0.501µM
CCN(CC)CCNC(=O)c1c2c(nc3ccccc13)C(=O)N(C1CCCCC1)C2,·,·,–,·,·,·
O=c1c2ccccc2nc(N/N=C/c2ccc(O)cc2)n1O,–,–,2.39µM,–,–,–
CCCCN(CC)CCCNC(=O)c1c(C)oc2ncnc(N3CCOCC3)c12,·,·,–,·,·,·
CN(C(=O)c1ccccc1C(=O)OCC(=O)c1ccc(F)cc1)c1ccccc1,–,·,?,–,–,–
CCOC(=O)c1cccc(Nc2nc(C)cc(C)n2)c1,4.5µM,?,?,–,–,?
CCOc1cc(CNS(=O)(=O)c2ccc3c(c2)CC(=O)N3C)cc(OCC)c1OCC,–,·,–,–,–,–
CCOc1ccc(-c2nnc(SCC(=O)c3ccccc3)n2-c2ccccc2)cc1,·,–,–,·,·,·
CN(CC(=O)Nc1ccc(Cl)cc1)C(=O)c1sccc1-c1ccccc1,–,·,–,–,–,–
O=C(Oc1ccccc1Cl)c1ccc2c(=O)n3c(nc2c1)CCC3,–,·,17µM,–,?,–
CCn1c(NCc2c[nH]c3ccccc23)nc2ccccc21,·,·,·,–,·,·
O=C(Nc1nc2ccccc2[nH]1)c1ccc(F)cc1,0.32µM,14µM,1.1µM,·,?,0.45µM
O=[N+]([O-])c1cccc(OCc2cn3cccnc3n2)c1,–,–,–,–,–,–
SMILES,Rab9 prom act,SMN2 splice enh,FLuc counter,uPA surface inh,ELG1 genotox,NPC1 prom act
CCCCN(C)CCNC(=O)C1CCN(c2nc3ccc(CC)cc3s2)CC1,·,–,12µM,·,·,·
COc1cc(-c2noc(-c3cccs3)n2)cc(OC)c1OC,–,?,–,–,–,–
CC(=O)c1cc2c(cc1NC(=O)CSc1nc3ccccc3o1)OCO2,?,?,–,–,10µM,–
CCOc1ccc2nc(NC(=O)c3ccc(OCC4CCCO4)cc3)sc2c1 (stereo not given),–,?,2.7µM,–,–,–
CSc1cnc2c(=O)n(C)c(=O)[nH]c2n1,–,–,–,–,–,–
O=C(COc1ccccc1Cl)Nc1ccc(-c2nc3ccccc3s2)cc1,·,0.79µM,–,·,·,·
CN(C)/C=N/c1sc2c(c1C#N)CCCCC2,?,?,21µM,–,?,?
COc1cc(Cl)ccc1OCc1cc(C(=O)N[C@H]2CCCCNC2=O)no1,?,·,3.4µM,–,–,?
Brc1cc2c(cc1-c1nc3ccccc3s1)OCO2,–,·,12µM,–,–,–
COc1cc(/C=N\Nc2nncn2N)ccc1OC(C)=O,–,·,?,–,–,–
Cc1ccnc(NC(=O)c2ccc3c(c2)OCO3)c1,0.45µM,·,2.1µM,–,?,0.5µM
O=C(Nc1ccc2c(c1)Cc1ccccc1-2)c1cccnc1,3.2µM,·,6.7µM,–,–,?
CC(/C=N/NC(=O)c1sc(N)nc1C)=C\c1ccccc1,?,?,?,–,?,?
O=C(NCCc1ccccc1)Nc1cccc(Cl)c1,?,–,17µM,–,–,?
CCCC(=O)c1ccc(N2CCN(C(=O)OCC)CC2)c(F)c1,–,–,–,–,–,–
Cc1ccc(/C=N/NC(=O)c2cccs2)s1,?,15.8µM,10.7µM,–,?,?
CC(C)(C)c1ccc(OCc2ccc(C(=O)Nc3cccnc3)o2)cc1,0.35µM,·,15µM,–,?,0.45µM
CCCNC(=O)Cn1c(=O)cc(C)c2c(C)nn(-c3cccc(F)c3)c21,·,·,–,·,·,·
O=C(Nc1ccc2c(c1)OCO2)c1cccc(Cl)c1,2.2µM,16µM,9.5µM,–,?,3.2µM
O=c1[nH]cnc2nn(-c3ccccc3)nc12,?,?,21µM,–,?,?
Cc1nc2ccc(C(=O)OCc3ccccc3Br)cc2nc1C,1.12µM,–,12µM,–,?,3.16µM
COc1ccc(OC)c2sc(N3CCN(C(=O)c4ccc([N+](=O)[O-])s4)CC3)nc12,–,·,–,–,–,–
CCc1cc2c(=O)n(-c3ccc(Br)cc3)cnc2s1,2.5µM,5µM,?,–,?,2.5µM
O=C(c1ccccc1)c1cccc(NC(=O)c2ccco2)c1,4µM,–,27µM,–,?,–
Cc1cc(NC(=O)COC(=O)CCNS(=O)(=O)c2c(Cl)cccc2Cl)no1,–,–,–,–,–,–
SMILES,Rab9 prom act,SMN2 splice enh,FLuc counter,uPA surface inh,ELG1 genotox,NPC1 prom act
CC(=O)CCC1CC(c2ccc(Cl)cc2)=NO1 (stereo not given),1.4µM,·,7.6µM,–,?,1.1µM
Cc1ccccc1N=C1NC(=O)/C(=C/c2cccn2C)S1,–,·,?,?,–,–
COc1cc2c(cc1NCc1ccccn1)oc1ccccc12,?,–,?,–,–,–
COc1cc(OC)c(Nc2c3c(nc4nc(-c5cccs5)nn24)CCCC3)cc1Cl,·,·,24µM,·,·,·
O=C(CCNC(=O)c1ccco1)NCc1ccc(C(=O)O)cc1,·,·,·,–,–,·
Cc1ccc(-n2nc(C)c(C(=O)NCCCN3CCN(c4ccccc4F)CC3)c2-n2cccc2)cc1,·,·,–,·,·,·
CCOc1ccc(CC(=O)Nc2ccc3nc(N4CCCCC4)cc(C)c3c2)cc1OCC,·,·,–,·,·,·
O=C(COC(=O)c1ccco1)NCc1ccc(Cl)cc1Cl,·,·,·,–,–,·

# Assay outcomes from PubChem BioAssay.
